The full data set covers some 8,800 targets. This sample favours those with a hit. About 0.5% of all pairs of compound and target were hits.

Chain of UniProt O15027 (O15027 whole entry, looked up): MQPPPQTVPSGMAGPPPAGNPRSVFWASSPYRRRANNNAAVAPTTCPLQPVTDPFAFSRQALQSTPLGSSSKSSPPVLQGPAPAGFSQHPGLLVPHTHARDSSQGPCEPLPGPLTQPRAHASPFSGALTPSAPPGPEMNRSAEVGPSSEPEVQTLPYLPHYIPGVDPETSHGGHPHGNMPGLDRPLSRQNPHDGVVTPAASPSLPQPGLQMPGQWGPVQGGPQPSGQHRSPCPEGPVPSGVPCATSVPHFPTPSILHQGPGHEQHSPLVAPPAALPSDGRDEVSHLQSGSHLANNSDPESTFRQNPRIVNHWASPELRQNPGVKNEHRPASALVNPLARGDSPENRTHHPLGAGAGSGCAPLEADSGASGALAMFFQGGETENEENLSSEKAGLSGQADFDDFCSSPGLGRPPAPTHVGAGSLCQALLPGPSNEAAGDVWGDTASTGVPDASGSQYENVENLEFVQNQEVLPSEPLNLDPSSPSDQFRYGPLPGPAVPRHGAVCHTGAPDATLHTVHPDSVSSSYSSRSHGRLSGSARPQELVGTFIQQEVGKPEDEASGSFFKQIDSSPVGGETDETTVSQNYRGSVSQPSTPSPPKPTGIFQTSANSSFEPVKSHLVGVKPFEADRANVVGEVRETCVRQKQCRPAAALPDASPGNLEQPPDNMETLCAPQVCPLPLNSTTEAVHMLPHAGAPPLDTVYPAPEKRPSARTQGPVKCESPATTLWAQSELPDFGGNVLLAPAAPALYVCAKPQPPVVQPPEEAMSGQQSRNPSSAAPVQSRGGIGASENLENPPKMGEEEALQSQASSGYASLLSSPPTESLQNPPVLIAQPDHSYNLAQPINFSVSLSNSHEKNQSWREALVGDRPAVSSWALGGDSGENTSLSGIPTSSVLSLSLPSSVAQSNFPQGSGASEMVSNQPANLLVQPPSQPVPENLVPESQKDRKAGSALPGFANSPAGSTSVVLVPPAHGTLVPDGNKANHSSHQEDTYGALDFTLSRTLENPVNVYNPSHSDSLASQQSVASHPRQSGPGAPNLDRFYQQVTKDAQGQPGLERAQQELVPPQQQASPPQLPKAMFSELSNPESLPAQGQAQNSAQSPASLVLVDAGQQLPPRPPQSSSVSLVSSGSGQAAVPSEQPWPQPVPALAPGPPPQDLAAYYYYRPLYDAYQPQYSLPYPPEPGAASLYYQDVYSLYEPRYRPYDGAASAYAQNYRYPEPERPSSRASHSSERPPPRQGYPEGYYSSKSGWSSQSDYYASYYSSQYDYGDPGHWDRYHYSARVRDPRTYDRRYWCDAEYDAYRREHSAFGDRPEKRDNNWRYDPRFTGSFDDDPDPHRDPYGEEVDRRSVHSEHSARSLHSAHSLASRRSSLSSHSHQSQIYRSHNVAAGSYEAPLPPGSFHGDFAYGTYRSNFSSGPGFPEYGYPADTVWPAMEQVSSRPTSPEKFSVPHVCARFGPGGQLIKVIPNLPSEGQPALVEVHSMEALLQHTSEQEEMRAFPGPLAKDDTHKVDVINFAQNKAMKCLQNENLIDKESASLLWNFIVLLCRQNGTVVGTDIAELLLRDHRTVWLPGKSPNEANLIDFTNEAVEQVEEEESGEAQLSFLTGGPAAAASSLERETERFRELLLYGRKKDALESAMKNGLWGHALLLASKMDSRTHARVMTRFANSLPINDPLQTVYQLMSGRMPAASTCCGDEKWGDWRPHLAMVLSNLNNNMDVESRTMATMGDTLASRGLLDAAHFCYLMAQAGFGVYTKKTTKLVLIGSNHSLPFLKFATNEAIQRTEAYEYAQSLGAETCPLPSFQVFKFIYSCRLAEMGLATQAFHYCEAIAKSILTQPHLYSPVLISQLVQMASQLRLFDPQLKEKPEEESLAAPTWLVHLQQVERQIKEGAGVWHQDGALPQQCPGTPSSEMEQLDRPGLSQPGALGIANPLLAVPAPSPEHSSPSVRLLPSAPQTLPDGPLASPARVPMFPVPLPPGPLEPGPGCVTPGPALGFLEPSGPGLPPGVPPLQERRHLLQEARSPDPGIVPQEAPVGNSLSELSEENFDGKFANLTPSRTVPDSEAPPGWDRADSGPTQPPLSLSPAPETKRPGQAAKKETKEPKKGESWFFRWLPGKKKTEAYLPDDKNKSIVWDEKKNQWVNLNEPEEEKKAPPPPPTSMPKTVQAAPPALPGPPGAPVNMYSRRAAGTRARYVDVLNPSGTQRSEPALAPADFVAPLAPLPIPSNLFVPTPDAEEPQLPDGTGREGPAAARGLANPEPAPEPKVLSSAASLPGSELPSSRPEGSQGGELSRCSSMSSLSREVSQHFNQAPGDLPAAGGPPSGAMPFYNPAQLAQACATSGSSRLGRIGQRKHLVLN
Chain of UniProt Q99496 (Q99496 whole entry, looked up): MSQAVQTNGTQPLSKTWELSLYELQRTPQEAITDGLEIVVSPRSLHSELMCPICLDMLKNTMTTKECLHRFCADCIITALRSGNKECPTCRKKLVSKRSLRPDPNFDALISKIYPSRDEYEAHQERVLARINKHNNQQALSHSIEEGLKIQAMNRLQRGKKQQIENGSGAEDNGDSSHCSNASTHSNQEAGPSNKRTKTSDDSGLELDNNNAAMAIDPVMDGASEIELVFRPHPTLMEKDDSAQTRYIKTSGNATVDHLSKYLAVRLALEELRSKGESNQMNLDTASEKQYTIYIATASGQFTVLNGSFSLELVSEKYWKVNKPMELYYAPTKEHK
Chain of UniProt Q9BXT8 (Q9BXT8 whole entry, looked up): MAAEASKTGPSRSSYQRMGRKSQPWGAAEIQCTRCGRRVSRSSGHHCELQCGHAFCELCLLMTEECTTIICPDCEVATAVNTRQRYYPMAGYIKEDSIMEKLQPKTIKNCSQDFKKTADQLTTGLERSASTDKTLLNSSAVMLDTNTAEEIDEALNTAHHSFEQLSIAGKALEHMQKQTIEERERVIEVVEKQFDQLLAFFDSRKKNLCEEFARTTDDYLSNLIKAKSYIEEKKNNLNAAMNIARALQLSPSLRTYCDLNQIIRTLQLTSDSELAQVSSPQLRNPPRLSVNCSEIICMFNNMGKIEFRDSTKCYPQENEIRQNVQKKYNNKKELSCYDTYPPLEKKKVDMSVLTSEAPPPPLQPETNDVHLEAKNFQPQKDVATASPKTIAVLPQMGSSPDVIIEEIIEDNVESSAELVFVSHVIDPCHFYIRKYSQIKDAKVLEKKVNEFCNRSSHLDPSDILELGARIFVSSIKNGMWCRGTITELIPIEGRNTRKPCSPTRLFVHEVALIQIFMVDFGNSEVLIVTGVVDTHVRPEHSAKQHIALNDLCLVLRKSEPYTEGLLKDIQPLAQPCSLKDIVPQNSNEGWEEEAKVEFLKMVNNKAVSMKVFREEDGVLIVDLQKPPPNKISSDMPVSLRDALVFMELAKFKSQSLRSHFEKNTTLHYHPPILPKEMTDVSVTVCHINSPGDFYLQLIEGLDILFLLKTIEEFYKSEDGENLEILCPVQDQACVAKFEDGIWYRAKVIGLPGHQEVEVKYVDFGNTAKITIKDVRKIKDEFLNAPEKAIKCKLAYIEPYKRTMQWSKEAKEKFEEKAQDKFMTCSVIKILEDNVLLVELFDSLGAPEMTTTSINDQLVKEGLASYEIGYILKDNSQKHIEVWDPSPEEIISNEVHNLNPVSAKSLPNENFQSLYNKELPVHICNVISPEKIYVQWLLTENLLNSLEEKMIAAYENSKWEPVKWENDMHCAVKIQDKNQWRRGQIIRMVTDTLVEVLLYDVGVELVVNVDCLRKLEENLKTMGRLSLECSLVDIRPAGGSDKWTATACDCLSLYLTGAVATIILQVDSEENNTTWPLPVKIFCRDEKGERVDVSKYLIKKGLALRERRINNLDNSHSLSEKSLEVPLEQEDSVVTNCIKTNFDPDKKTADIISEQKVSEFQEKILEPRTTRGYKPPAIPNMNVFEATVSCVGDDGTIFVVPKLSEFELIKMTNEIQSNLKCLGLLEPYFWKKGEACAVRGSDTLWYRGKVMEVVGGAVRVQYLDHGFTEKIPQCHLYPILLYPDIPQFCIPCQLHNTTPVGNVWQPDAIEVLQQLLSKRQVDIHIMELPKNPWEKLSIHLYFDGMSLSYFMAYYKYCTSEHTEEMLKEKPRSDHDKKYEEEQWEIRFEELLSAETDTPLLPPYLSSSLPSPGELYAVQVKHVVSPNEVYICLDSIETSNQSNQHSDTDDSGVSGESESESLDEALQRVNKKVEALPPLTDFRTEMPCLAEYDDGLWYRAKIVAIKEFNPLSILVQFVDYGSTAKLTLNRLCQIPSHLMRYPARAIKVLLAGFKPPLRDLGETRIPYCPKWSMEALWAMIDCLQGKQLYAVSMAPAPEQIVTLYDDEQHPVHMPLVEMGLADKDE
Chain of UniProt P19793 (P19793 whole entry, looked up): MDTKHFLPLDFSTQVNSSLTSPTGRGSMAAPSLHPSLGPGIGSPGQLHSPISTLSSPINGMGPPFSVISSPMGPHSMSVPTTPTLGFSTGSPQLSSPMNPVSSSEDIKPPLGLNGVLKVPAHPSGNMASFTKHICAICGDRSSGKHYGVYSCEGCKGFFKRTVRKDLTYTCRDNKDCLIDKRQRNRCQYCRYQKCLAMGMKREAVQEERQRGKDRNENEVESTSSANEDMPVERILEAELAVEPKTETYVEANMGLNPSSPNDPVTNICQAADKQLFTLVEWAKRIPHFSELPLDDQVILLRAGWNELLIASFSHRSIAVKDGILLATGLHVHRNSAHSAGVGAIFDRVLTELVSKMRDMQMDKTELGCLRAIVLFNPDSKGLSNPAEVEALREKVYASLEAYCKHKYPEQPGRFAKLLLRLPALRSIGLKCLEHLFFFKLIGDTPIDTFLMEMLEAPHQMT
Chain of UniProt Q8TC12 (Q8TC12 whole entry, looked up): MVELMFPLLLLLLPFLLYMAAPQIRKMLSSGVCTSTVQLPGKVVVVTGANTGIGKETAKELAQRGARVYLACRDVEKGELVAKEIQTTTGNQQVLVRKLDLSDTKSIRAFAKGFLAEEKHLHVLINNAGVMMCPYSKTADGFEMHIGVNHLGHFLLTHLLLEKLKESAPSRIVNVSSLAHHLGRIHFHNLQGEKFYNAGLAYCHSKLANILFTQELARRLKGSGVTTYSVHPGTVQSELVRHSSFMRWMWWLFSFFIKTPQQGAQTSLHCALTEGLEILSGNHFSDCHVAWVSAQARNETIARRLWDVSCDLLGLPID

Compound in one assay: CC(C)(C)Cn1c(N)nc2ccc(-c3[nH]c(C(C)(C)C)nc3-c3ccc(F)cc3)nc21 [ralimetinib]
Nature of the assay: log2 fold change, soluble protein after heating vs DMSO (PISA); higher = thermal stabilisation; K562 lysate, 10 uM; active = over 0.2 and 3.5 SD of the protein, either way, in both replicates (recomputed). Put shortly: (§1)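 Log-two fold change in thermal stability relative to solvent controls is reported from duplicates. For each sample, crude K562 extract from dounce-homogenised pellets in PBS pH 7.4 with 1 mM MgCl2, at 1 mg/mL protein, was treated with 10 μM compound for 30 min. Aliquots heated for 3 min across 48°C-58°C were pooled, brought to 0.5% NP-40 at 4°C and cleared at 21,000xg for 90 min. The supernatant was quantified by TMTpro 16plex LC-MS/MS with channel sums equalised.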
In the case of RXRA (UniProt P19793), the log2 fold change is -0.033 (inactive).
For the target RDH11 (UniProt Q8TC12), the log2 fold change is 0.005 (inactive).
With SEC16A isoform 2 (UniProt O15027), the log2 fold change is -0.103 (inactive).
On to RHOU (UniProt Q7L0Q8), for which the log2 fold change is 0.057 (inactive).
With RYR1 (UniProt P21817), the log2 fold change was -0.028 (inactive).
The same measure, in the same setting: the result for RNF2 (UniProt Q99496) reads -0.053 (inactive).
As to RAD54L (UniProt Q92698), the log2 fold change is -0.062 (inactive).
In the case of RPS6KA3 (UniProt P51812), the log2 fold change is -0.004 (inactive).
For RNPC3 (UniProt Q96LT9), the log2 fold change is 0.02 (inactive).
In the case of RUFY2 isoform 1 (UniProt Q8WXA3), the log2 fold change is -0.031 (inactive).
Consider ROBO2 isoform 3 (UniProt Q9HCK4), for which the log2 fold change is 0.103 (inactive).
Still for that read-out and setting: the same measure for SCNM1 (UniProt Q9BWG6): 0.013 (inactive); for RMI2 (UniProt Q96E14): -0.061 (inactive).
SEC16A isoform 3 (UniProt O15027): the log2 fold change is -0.283 (inactive).
Regarding QSER1, A0A3B3IRW6, the log2 fold change is -0.014 (inactive).
On the same count and under the same terms, the same measure for S100A6 (UniProt P06703): 0.117 (inactive).
In the case of RNF17 (UniProt Q9BXT8), the log2 fold change is -0.044 (inactive).
The same measure, in the same setting: the result for SATB2 (UniProt Q9UPW6) reads 0.037 (inactive); that for RPS6KA5 (UniProt O75582), -0.02 (inactive).
On to RAD17 (UniProt O75943), for which the log2 fold change is 0.054 (inactive).

Compound in a further assay: CC(C)(O)CC(=O)NCCn1ccc2ncnc(Nc3ccc(Oc4cccc(C(F)(F)F)c4)c(Cl)c3)c21
The description is as above. A digest of the protocol: as §1
For the target RXRA (UniProt P19793), the log2 fold change is 0.087 (inactive).
For RDH11 (UniProt Q8TC12), the log2 fold change is -0.043 (inactive).
On the same count and under the same terms, the result for SEC16A isoform 2 (UniProt O15027) reads -0.062 (inactive).
For RHOU (UniProt Q7L0Q8), the log2 fold change is 0.009 (inactive).
Same read-out and setting: the same measure for RYR1 (UniProt P21817): -0.012 (inactive); for RNF2 (UniProt Q99496): -0.01 (inactive); for RAD54L (UniProt Q92698): -0.224 (inactive).
As for RPS6KA3 (UniProt P51812), the log2 fold change was -0.032 (inactive).
On to RNPC3 (UniProt Q96LT9), for which the log2 fold change was -0.029 (inactive).
Same read-out and setting: the result for RUFY2 isoform 1 (UniProt Q8WXA3) reads 0.005 (inactive); that for ROBO2 isoform 3 (UniProt Q9HCK4), -0.287 (inactive); that for SCNM1 (UniProt Q9BWG6), 0.012 (inactive).
Same read-out and setting: the result for RMI2 (UniProt Q96E14) reads 0.007 (inactive); that for SEC16A isoform 3 (UniProt O15027), -0.122 (inactive); that for QSER1, A0A3B3IRW6, -0.021 (inactive).
Same read-out and setting: the result for S100A6 (UniProt P06703) reads 0.152 (inactive); that for RNF17 (UniProt Q9BXT8), -0.254 (inactive); that for SATB2 (UniProt Q9UPW6), -0.004 (inactive).
With RPS6KA5 (UniProt O75582), the log2 fold change is -0.055 (inactive).
Consider RAD17 (UniProt O75943), for which the log2 fold change was 0.041 (inactive).

Values taken from the supplement of paper PMC10849652.
